# Unmarked numbers belong to inactive results. Inconclusive results are not listed. A call without a number means that no potency is given here. The source made the active and inactive calls. Unless noted, calls follow the shape of the dose curve; as a rule, active = well fitted curve in the direction sought with a large enough effect in the repeat runs; inconclusive = weak or mixed curves; inactive = no such curve, though single readings can be large; an effect the other way counts as inactive or inconclusive.
# Tests used:
# [1] = qHTS RealTime-Glo MT Cell Viability Assay in HEK293 cells - 0 hour (AID 1224880); conditions: RealTime-Glo luminescence; series mostly up to 76.8 µM; also: top concentration of the series differs between compounds; nearly all actives have a fitted effect of over 45% in size
# Procedure, shortened: (§1)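 qHTS format; HEK293 cells with NanoLuc/prosubstrate reagent, 37 C/5% CO2 for 5 h pre-dosing; compounds 23 nL in DMSO; luminescence at each time point reflects viable cells.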
# [2] = A CellTox Green Cytotoxicity Assay to monitor cytotoxicity in HEK293 cells - 32 hour (AID 1224881); conditions: CellTox Green fluorescence; series mostly up to 76.8 µM; also: nearly all actives have a fitted effect of over 40% in size; also: potency is read from the fitted curve at half-maximal effect
# Procedure, shortened: (§2)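 Each value comes from one timepoint of a single continuous run in which HEK293 cells with CellTox Green were exposed to compound for up to 40 h at 37 C, dye fluorescence rising with cell death.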
# [3] = A CellTox Green Cytotoxicity Assay to monitor cytotoxicity in HepG2 cells - 0 hour (AID 1224882); conditions: CellTox Green fluorescence; series mostly up to 76.8 µM; also: nearly all actives have a fitted effect of over 35% in size
# Procedure, shortened: (§3)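 Continuous culture of HepG2 cells with a membrane-impermeant DNA dye; rising fluorescence marks dead cells. Compound exposure lasted up to 40 h at 37 C, with reads every 8 h from 0 h.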
# [4] = A CellTox Green Cytotoxicity Assay to monitor cytotoxicity in HepG2 cells - 32 hour (AID 1224883); conditions: CellTox Green fluorescence; series mostly up to 76.8 µM; also: nearly all actives have a fitted effect of over 50% in size; also: potency is read from the fitted curve at half-maximal effect
# Procedure, shortened: as §3
# [5] = qHTS RealTime-Glo MT Cell Viability Assay in HepG2 cells - 16 hour (AID 1224885); conditions: RealTime-Glo luminescence; series mostly up to 76.8 µM; also: nearly all actives have a fitted effect of over 50% in size
# Procedure, shortened: (§4)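 HepG2 suspension premixed with RealTime-Glo reagents is plated at 600 cells per well and left 5 h at 37 C/5% CO2. Compounds in DMSO then go in, and bioluminescence reflecting viable cell number is recorded over 40 h.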
# [6] = qHTS RealTime-Glo MT Cell Viability Assay in HEK293 cells - 24 hour (AID 1224886); conditions: RealTime-Glo luminescence; series mostly up to 76.8 µM; also: top concentration of the series differs between compounds; nearly all actives have a fitted effect of over 50% in size
# Procedure, shortened: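 Reads taken at 0, 8, 16, 24, 32 and 40 h from the same wells. HEK293 cells (600/well) carried RealTime-Glo reagents from seeding, with compound added after a 5 h settle at 37 C.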
# [7] = qHTS RealTime-Glo MT Cell Viability Assay in HEK293 cells - 8 hour (AID 1224887); conditions: RealTime-Glo luminescence; series mostly up to 76.8 µM; also: top concentration of the series differs between compounds; nearly all actives have a fitted effect of over 50% in size
# Procedure, shortened: as §1
# [8] = A CellTox Green Cytotoxicity Assay to monitor cytotoxicity in HEK293 cells - 16 hour (AID 1224888); conditions: CellTox Green fluorescence, active compounds read high; series mostly up to 76.8 µM; also: nearly all actives have a fitted effect of over 35% in size
# Procedure, shortened: as §2
# [9] = qHTS RealTime-Glo MT Cell Viability Assay in HepG2 cells - 0 hour (AID 1224889); conditions: RealTime-Glo luminescence; series mostly up to 76.8 µM; also: nearly all actives have a fitted effect of over 50% in size
# Procedure, shortened: as §4
# [10] = A CellTox Green Cytotoxicity Assay to monitor cytotoxicity in HepG2 cells - 8 hour (AID 1224890); conditions: CellTox Green fluorescence; series mostly up to 76.8 µM; also: nearly all actives have a fitted effect of over 45% in size
# Procedure, shortened: as §3
# [11] = qHTS assay to identify small molecule antagonists of the estrogen receptor alpha (ER-alpha) signaling pathway using the BG1 cell line in the presence of 0.1 nM 17-beta-estradiol - cell viability counter screen (AID 1259241); conditions: VM7Luc4E2 (BG1) viability, CellTiter-Fluor protease, 22 h, 0.1 nM estradiol agonist added; series mostly up to 92.4 µM; also: nearly all actives have a fitted effect of over 40% in size
# Procedure, shortened: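 In this screen, hormone-deprived VM7Luc4E2 cells were seeded at 4,000 per well, dosed with compound and 0.1 nM estradiol final, and incubated 22 hr at 37C and 5% CO2; fluorogenic live-cell protease signal reported viability.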
# [12] = qHTS assay to identify small molecule antagonists of the androgen receptor (AR) signaling pathway using the MDA cell line in the presence of 0.5 nM R1881 - cell viability counter screen (AID 1259242); conditions: MDA-kb2 viability, CellTiter-Fluor protease fluorescence, 16 h; series mostly up to 92.4 µM; also: nearly all actives have a fitted effect of over 45% in size
# Procedure, shortened: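 Fluorescence from CellTiter-Fluor, which reports protease activity of live cells, was read 30 min after reagent addition to MDA-kb2 cells that had been incubated 16 hr with compound and 0.5 nM R1881.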
# [13] = molecular target: Estrogen receptor (Homo sapiens) (UniProt P03372); experiment: qHTS assay to identify small molecule antagonists of the estrogen receptor alpha (ER-alpha) signaling pathway using the BG1 cell line in the presence of 0.1 nM 17-beta-estradiol (AID 1259244); conditions: VM7Luc4E2 (BG1) ERE-luciferase, antagonist mode, 0.1 nM E2, 22 h; series mostly up to 92.4 µM; also: nearly all actives have a fitted effect of over 50% in size
# Estrogen receptor (Homo sapiens), sequence (P03372 whole entry, looked up): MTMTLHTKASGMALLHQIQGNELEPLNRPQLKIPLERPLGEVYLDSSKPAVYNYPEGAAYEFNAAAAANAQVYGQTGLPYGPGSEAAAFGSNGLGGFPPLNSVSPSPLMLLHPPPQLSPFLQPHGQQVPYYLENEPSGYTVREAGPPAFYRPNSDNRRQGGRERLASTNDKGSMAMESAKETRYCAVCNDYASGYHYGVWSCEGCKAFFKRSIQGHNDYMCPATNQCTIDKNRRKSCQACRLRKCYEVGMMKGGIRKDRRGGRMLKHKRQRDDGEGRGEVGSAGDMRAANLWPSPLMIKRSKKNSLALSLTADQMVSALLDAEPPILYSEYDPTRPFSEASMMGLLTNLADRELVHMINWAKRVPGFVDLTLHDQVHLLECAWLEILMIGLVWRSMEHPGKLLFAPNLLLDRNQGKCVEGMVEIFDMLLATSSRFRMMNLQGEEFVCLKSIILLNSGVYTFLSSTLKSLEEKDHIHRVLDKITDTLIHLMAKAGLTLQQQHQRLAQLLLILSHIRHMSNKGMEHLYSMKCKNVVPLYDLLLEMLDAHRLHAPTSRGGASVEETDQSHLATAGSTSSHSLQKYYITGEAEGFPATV
# Procedure, shortened: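 Quantitative high-throughput screen in VM7Luc4E2 cells: compound plus 0.1 nM E2 (final), 22 h, 37C, 5% CO2; ONE-Glo added, 30 min room temperature, luminescence measured.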
# [14] = qHTS assay to identify small molecule HDAC inhibitors (AID 1259364); conditions: HCT-116 HDAC-Glo I/II luminescence, 2 h; series mostly up to 92.4 µM; also: top concentration of the series differs between compounds; nearly all actives have a fitted effect of over 45% in size
# Procedure, shortened: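 Endogenous HDAC class I/II activity was measured in wild-type HCT-116 cells by HDAC-Glo luminescence after 2 h compound treatment.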
# [15] = qHTS assay to identify small molecule HDAC inhibitors - cell viability counter screen (AID 1259365); conditions: HCT-116 viability, CellTiter-Glo ATP luminescence, 2 h; series mostly up to 92.4 µM; also: nearly all actives have a fitted effect of over 50% in size
# Procedure, shortened: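 Measured quantity is CellTiter-Glo luminescence from wild-type HCT-116 cells after compound incubation of 2hr at 37C, 5% CO2; reagent developed 30min at room temperature.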
# [16] = qHTS assay to identify small molecule agonists of the sonic hedgehog signaling (Shh) pathway - cell viability counter screen (AID 1259366); conditions: NIH/3T3 Gli1-Luc viability, CellTiter-Fluor, 24 h; series mostly up to 92.4 µM; also: nearly all actives have a fitted effect of over 50% in size; also: potency is read from the fitted curve at half-maximal effect
# Procedure, shortened: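 In quantitative high-throughput format, 3T3 Gli1-Luc cells were exposed to compounds for 24hr and multiplexed for viability using CellTiter-Fluor, incubated 1hr at 37C before the fluorescence read.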
# [17] = qHTS assay to identify small molecule antagonists of the sonic hedgehog signaling (Shh) pathway - cell viability counter screen (AID 1259367); conditions: NIH/3T3 Gli1-Luc viability, CellTiter-Fluor, 24 h; series mostly up to 92.4 µM; also: nearly all actives have a fitted effect of over 55% in size; also: potency is read from the fitted curve at half-maximal effect
# Procedure, shortened: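 NIH/3T3-derived Gli1-Luc reporter cells, 2,000/well, plated 4 hr before compound addition, then stimulated with conditioned medium for 24 hr at 37C. Viability measured in the same wells by CellTiter-Fluor fluorescence, reagent added at 23 hr for 1 hr.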
# [18] = A CellTox Green Cytotoxicity Assay to monitor cytotoxicity in HEK293 cells - 8 hour (AID 1224884); conditions: CellTox Green fluorescence; series mostly up to 76.8 µM; also: nearly all actives have a fitted effect of over 35% in size
# Procedure, shortened: as §2
# [19] = qHTS assay to identify small molecule phospholipidosis (PLD) inducers (AID 1259344; active = well fitted curve in the direction sought with a large enough effect; an effect the other way counts as inactive or inconclusive); conditions: HepG2 phospholipidosis, LipidTOX Red imaging, 24 h; series mostly up to 38.3 µM
# Procedure, shortened: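 HepG2 cells, 900/well, treated with compound plus LipidTOX Red for 24 h at 37 C; amiodarone positive and DMSO negative controls. Fixed with paraformaldehyde/Hoechst, then high-content imaging scored LipidTOX pit count and integrated intensity per well and per cell.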
# [20] = molecular target: Androgen receptor (Homo sapiens) (UniProt P10275); experiment: qHTS assay to identify small molecule antagonists of the androgen receptor (AR) signaling pathway using the MDA cell line in the presence of 0.5 nM R1881 (AID 1259243); conditions: MDA-kb2 MMTV-luciferase, R1881 0.5 nM, 16 h; series mostly up to 92.4 µM; also: nearly all actives have a fitted effect of over 50% in size
# Androgen receptor (Homo sapiens), sequence (P10275 whole entry, looked up): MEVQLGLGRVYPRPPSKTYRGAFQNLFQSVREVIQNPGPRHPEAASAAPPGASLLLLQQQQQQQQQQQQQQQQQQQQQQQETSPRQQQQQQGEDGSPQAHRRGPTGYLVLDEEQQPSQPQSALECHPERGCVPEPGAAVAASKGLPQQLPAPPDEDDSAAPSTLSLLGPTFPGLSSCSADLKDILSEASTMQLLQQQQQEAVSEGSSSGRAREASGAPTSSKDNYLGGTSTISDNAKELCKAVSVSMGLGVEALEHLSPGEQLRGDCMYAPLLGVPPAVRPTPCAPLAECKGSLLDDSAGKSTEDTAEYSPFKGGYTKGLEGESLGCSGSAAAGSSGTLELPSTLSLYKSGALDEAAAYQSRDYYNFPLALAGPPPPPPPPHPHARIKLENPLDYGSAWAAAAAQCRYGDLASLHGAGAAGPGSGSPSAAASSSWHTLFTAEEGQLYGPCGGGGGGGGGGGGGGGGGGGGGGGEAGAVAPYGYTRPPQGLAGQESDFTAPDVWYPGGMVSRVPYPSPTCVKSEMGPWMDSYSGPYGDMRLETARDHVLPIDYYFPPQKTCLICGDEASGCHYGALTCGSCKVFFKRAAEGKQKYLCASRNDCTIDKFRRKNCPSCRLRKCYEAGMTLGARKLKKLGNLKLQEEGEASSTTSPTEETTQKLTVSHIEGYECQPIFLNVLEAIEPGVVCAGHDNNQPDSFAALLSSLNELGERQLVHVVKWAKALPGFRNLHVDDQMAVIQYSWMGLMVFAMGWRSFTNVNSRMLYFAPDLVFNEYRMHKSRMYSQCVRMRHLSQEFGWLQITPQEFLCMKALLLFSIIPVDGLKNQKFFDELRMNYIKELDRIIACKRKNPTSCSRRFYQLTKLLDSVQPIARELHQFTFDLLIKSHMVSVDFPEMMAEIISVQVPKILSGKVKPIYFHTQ
# Procedure, shortened: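 Inhibition of R1881 (0.5 nM final) induced reporter signal was measured in human MDA-kb2 cells; note the MMTV promoter also responds to GR. Exposure lasted 16 hr at 37C.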
SMILES,Potency [1],Potency [2],outcome [3],Potency [4],outcome [5],Potency [6],Potency [7],outcome [8],Potency [9],outcome [10],Potency [11],outcome [12],Potency [13],Potency [14],outcome [15],Potency [16],Potency [17],Potency [18],outcome [19],Potency [20]
CCCCCCN,inactive,inactive,inactive,inactive,inactive,inactive,inactive,inactive,inactive,inactive,inactive,inactive,inactive,inactive,inactive,inactive,inactive,–,–,–
O=C(NCC(O)CO)c1c(I)c(C(=O)NCC(O)CO)c(I)c(N(CCO)C(=O)CO)c1I (stereo not drawn),inactive,inactive,inactive,inactive,inactive,inactive,–,inactive,inactive,inactive,inactive,inactive,–,inactive,inactive,inactive,inactive,inactive,–,–
CCCCCCCCCCCCCC,inactive,inactive,inactive,inactive,inactive,inactive,–,inactive,inactive,inactive,inactive,inactive,–,inactive,inactive,inactive,inactive,inactive,–,–
CCOC(=O)/C=C/c1ccccc1,inactive,inactive,inactive,inactive,inactive,inactive,inactive,inactive,inactive,inactive,inactive,inactive,inactive,inactive,inactive,inactive,inactive,–,–,–
COC(=O)CCc1ccc(OCC(O)CNC(C)C)cc1 (stereo not drawn),inactive,inactive,inactive,inactive,inactive,inactive,–,inactive,inactive,inactive,inactive,inactive,–,inactive,inactive,inactive,inactive,inactive,inactive,–
COc1ccc2nc(SCc3ncc(C)c(OC)c3C)[nH]c2c1,inactive,inactive,inactive,inactive,inactive,–,–,inactive,inactive,inactive,inactive,inactive,inactive,inactive,inactive,inactive,inactive,inactive,–,inactive
Cc1cccc2nccnc12,inactive,24.5 µM (active),inactive,inactive,inactive,inactive,–,–,inactive,inactive,inactive,–,inactive,inactive,inactive,inactive,inactive,inactive,–,–
CCCCCCCCC1CCC(=O)O1 (stereo not drawn),inactive,inactive,inactive,inactive,inactive,inactive,–,inactive,–,inactive,inactive,inactive,inactive,inactive,inactive,inactive,inactive,inactive,–,–
Cc1ccccc1C(=O)Nc1ccc(C(=O)N2CCCC(N(C)C)c3ccccc32)cc1 (stereo not drawn),inactive,inactive,inactive,7.56 µM (active),inactive,–,inactive,inactive,inactive,inactive,inactive,inactive,inactive,inactive,inactive,–,–,inactive,–,–
CCCCCCOc1ccccc1C(N)=O,inactive,inactive,inactive,inactive,inactive,–,–,inactive,inactive,inactive,inactive,inactive,–,–,inactive,inactive,inactive,inactive,inactive,–
Cc1ccccc1N=O,inactive,inactive,inactive,inactive,inactive,inactive,inactive,inactive,inactive,inactive,inactive,inactive,–,inactive,inactive,inactive,inactive,–,–,–
c1ccc2nccnc2c1,inactive,inactive,inactive,inactive,inactive,inactive,inactive,inactive,inactive,inactive,inactive,inactive,inactive,inactive,inactive,inactive,inactive,–,–,–
O=C(O)CCSSCCC(=O)O,inactive,inactive,inactive,inactive,inactive,inactive,–,inactive,inactive,inactive,inactive,–,inactive,inactive,inactive,inactive,inactive,inactive,–,inactive
CC(C)C[C@H](NC(=O)CNC(=O)[C@H](Cc1ccc(O)cc1)NC(=O)[C@H](CO)NC(=O)[C@H](Cc1c[nH]c2ccccc12)NC(=O)[C@H](Cc1cnc[nH]1)NC(=O)[C@@H]1CCC(=O)N1)C(=O)N[C@@H](CCCN=C(N)N)C(=O)N1CCC[C@H]1C(=O)NCC(N)=O (stereo in doubt),inactive,inactive,inactive,inactive,inactive,inactive,–,inactive,inactive,inactive,inactive,–,–,inactive,inactive,inactive,inactive,inactive,–,–
C[C@@H]1O[C@@H](O[C@@H]2[C@@H](O)[C@H](OCCc3ccc(O)c(O)c3)O[C@H](CO[C@@H]3O[C@H](CO)[C@@H](O)[C@H](O)[C@H]3O)[C@H]2OC(=O)/C=C/c2ccc(O)c(O)c2)[C@H](O)[C@H](O)[C@H]1O,inactive,inactive,inactive,–,inactive,inactive,inactive,inactive,inactive,inactive,–,inactive,–,inactive,inactive,–,–,inactive,–,–
COc1ccc2c(c1OC)C(=O)O[C@@H]2[C@H]1c2c(cc3c(c2OC)OCO3)CCN1C,inactive,inactive,inactive,–,inactive,–,inactive,inactive,inactive,inactive,–,inactive,–,inactive,–,2.11 µM (active),3.35 µM (active),inactive,inactive,–

# Reference: PubChem BioAssay (Tox21)
